Experimental data from PubChem BioAssay AID449762 (Southern Research Specialized Biocontainment Screening …, 2010).
Hit rate of the full screen: of about 330,000 compounds, about 1,900 (0.58%) were called active. Not shown: some 4% with an inconclusive outcome. No stated cut-off is given here; in the data, inconclusive means inhibition above about 70% without an active follow-up result; inactive means below that. Only a sample is shown. Results with a measured potency or affinity are listed apart.

Assay: M. tuberculosis growth inhibition, HTS (AID 449762);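 further: bacterial growth assessed after seven days of incubation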
Details: M. tuberculosis H37Rv growth inhibition, 7H9 media; at 25 µM; hits give high values

SMILES | inhibition
Cc1ccc2cc(C)c(N3CCN(c4ccc(F)cc4)CC3)nc2c1 | 0.67% (inactive)
Cc1ccc2cc(C)c(N3CCC(C)CC3)nc2c1 | -2.14% (inactive)
CN(Cc1ccc(Cl)s1)C(=O)CNC(=O)CNC(=O)c1ccc(Cl)cc1Cl | 0.015% (inactive)
CN(Cc1ccc(Cl)s1)C(=O)CSc1nnc(C2CC2)n1C1CC1 | 2.1% (inactive)
O=C(COc1ccc(Cl)cc1Cl)Nc1ccc(-c2ccc(N3CCOCC3)nn2)cc1 | 27.4% (inactive)
Cc1ccc2c(c1)C1C[N+](C)(CC(=O)c3ccccc3)CCC1N2C(=O)c1ccccc1Cl (stereo not given) | -0.23% (inactive)
Cc1ccc2c(c1)C1C[N+](C)(CC(=O)Nc3ccccc3Cl)CCC1N2C(=O)c1ccccc1Cl (stereo not given) | 21.9% (inactive)
CC(C)[C@H](NC(=O)c1ccccc1F)C(=O)Nc1nc2c(s1)CCCC2 | -0.81% (inactive)
COc1cccc(-c2nc(CS(=O)(=O)CC(=O)Nc3ccccc3Br)c(C)o2)c1 | -5.15% (inactive)
Cc1cc(N2CCCCC2)n2ncc(-c3ccc(Cl)cc3)c2n1 | 94.8% (inactive)
Cc1cc(C)n2cc(-c3ccc(Cl)cc3)c(C(=O)O)c2n1 | 5.32% (inactive)
Cc1nn(C)c(C)c1C1C(C#N)=C(N)Oc2n[nH]c(C)c21 (stereo not given) | 4.26% (inactive)
CC(C)c1ccc(CNc2c([N+](=O)[O-])c(=O)oc3ccccc23)cc1 | 4.35% (inactive)
Cc1cccc(NN=C2c3ccccc3-c3ccccc32)c1 | 3.47% (inactive)
O=C(O)c1cc(NN=C2c3ccccc3-c3ccccc32)ccc1Cl | 14% (inactive)
COc1ccc(-n2c(COc3ccc4c(c3)OCO4)nnc2SCC(=O)O)cc1 | 14.8% (inactive)
Cc1cc2occ(CC(=O)NC3(C)CCS(=O)(=O)C3)c2cc1C (stereo not given) | -9.66% (inactive)
CN(C)c1ccc(CNc2ccc3c(c2)ncn3C(C)(C)C)cc1 | 8.27% (inactive)
CCOc1ccc(CNc2ccc3c(c2)ncn3C(C)(C)C)cc1 | -2.96% (inactive)
CC(C)(C)n1nnnc1C(c1cccc(C(F)(F)F)c1)N1CCC(O)CC1 (stereo not given) | 2.3% (inactive)
Cc1ccc(-c2noc(C3CCCN(C(=O)c4ccc(Cl)cc4)C3)n2)o1 (stereo not given) | 0.38% (inactive)
Cc1ccc(-c2noc(C3CCCN(C(=O)c4ccccc4)C3)n2)o1 (stereo not given) | 2.39% (inactive)
COc1cccc(C(=O)NNC2=C(C(=O)C(F)(F)F)CCC2)c1 | 0.71% (inactive)
O=C(Nc1cccc(S(=O)(=O)NC2=NCCCCC2)c1)c1cc(-c2ccccc2)nc2ccccc12 | 4.99% (inactive)

SMILES | inhibition
CCn1c(SCC(=O)N2CCCCC2C)nnc1-c1ccco1 (stereo not given) | -6.38% (inactive)
O=C(N/N=C/c1cc2ccccc2nc1Cl)[C@H]1C[C@@H]1c1ccccc1 | 22.8% (inactive)
Cc1cccc2cc(/C=N/NC(=O)[C@H]3C[C@@H]3c3ccccc3)c(Cl)nc12 | 1.65% (inactive)
N#Cc1ccc(OCC(=O)Nc2cccc(S(=O)(=O)NC3=NCCCCC3)c2)cc1 | -7.44% (inactive)
Oc1ccc(Nc2nc(-c3ccccc3)nc3ccccc23)cc1 | 10.3% (inactive)
COc1cc2c(cc1OC)CN(CCOc1ccc(Br)cc1)CC2 | -0.08% (inactive)
COc1ccc(C(=O)CCN2CCc3cc(OC)c(OC)cc3C2)cc1 | 68.3% (inactive)
COc1cc(OC)cc(C(=O)N[C@H](C(=O)OCC(=O)c2c[nH]c3ccccc23)C(C)C)c1 | -5.93% (inactive)
C=C1SC(Nc2c(C)cc(C)cc2C)=NC12CCCCC2 | 4.72% (inactive)
Cc1cc(C)n(Cc2ccc(C(=O)NN)o2)n1 | -3.98% (inactive)
Cc1nc(N2CCOCC2)c2oc3ccccc3c2n1 | -22.1% (inactive)
CCOC(=O)C1CCN(c2nc(C)nc3c2oc2ccccc23)CC1 | 13.6% (inactive)
CCOc1ccc(C2CC(c3ccc(CC)cc3)Nc3nc(N)nn32)cc1 (stereo not given) | 53.9% (inactive)
CCCCc1nc2cc(C(=O)NCc3nccn3CC)ccc2o1 | -0.01% (inactive)
O=C(NNC(=S)NC1CCCCC1)c1sc2ccccc2c1Cl | 4.12% (inactive)
O=C(NC(=S)NCCO)c1sc2ccccc2c1Cl | -1.03% (inactive)
COC(=O)C1CCN(C(=O)COC(=O)c2cc(-c3cccs3)nn2-c2ccccc2)CC1 | 68.6% (inactive)
NC(=O)COC(=O)c1cc(-c2cccs2)nn1-c1ccccc1 | 3.52% (inactive)
O=[P+](Cc1ccccc1)Cc1ccccc1 | 5.56% (inactive)
CCOc1cc2c(cc1OCC)-n1cccc1C(c1ccc(OC)cc1)NC2 (stereo not given) | 12.2% (inactive)
CCOc1cc2c(cc1OCC)-n1cccc1C(c1ccc(F)cc1)NC2 (stereo not given) | 4.18% (inactive)
CCN1CCN(C(C(=O)NC2CCCCC2)c2ccc(Cl)cc2)CC1 (stereo not given) | -6.43% (inactive)
COc1ccc(-c2cc(C)no2)cc1S(=O)(=O)NCCCN1CCN(c2ccccc2)CC1 | 1.94% (inactive)
Cc1cc(-c2ccc(C)c(S(=O)(=O)NCCCN3CCN(c4ccccc4)CC3)c2)on1 | 36.8% (inactive)

SMILES | inhibition
c1ccc2c(c1)nc1n2CCS1 | -2.74% (inactive)
COc1cc(C(=O)NNC(=O)c2ccc3ccccc3n2)cc(OC)c1OC | 5.84% (inactive)
COc1cccc(NC(=O)/C=C/c2ccccc2[N+](=O)[O-])c1 | -3.12% (inactive)
CCN(CC)CCSc1nnc2c3ccccc3n(Cc3ccccc3)c2n1 | 3.52% (inactive)
CCn1c2ccccc2c2nnc(SCCN3CCCCC3)nc21 | 5.94% (inactive)
CCOC(=O)C1(CC2CCCCO2)CCN(Cc2nc3ccccc3nc2C)CC1 (stereo not given) | 0.36% (inactive)
CCOC(=O)c1cccc(NC(=O)C2CCN(S(=O)(=O)c3cccs3)CC2)c1 | -3.98% (inactive)
COCCCNC(=O)c1sc2ncnc(N3CCc4ccccc4C3)c2c1C | 22.6% (inactive)
CCN1CCN(C(=O)c2sc3ncnc(N4CCc5ccccc5C4)c3c2C)CC1 | 1.76% (inactive)
O=C(NCCN1CCCCC1)c1ccc2c(c1)OCCO2 | 1.64% (inactive)
O=C(O)CCCC(=O)N1CCN(c2nc(-c3ccccc3Cl)c3cc(Br)ccc3n2)CC1 | 2.83% (inactive)
O=C(O)CCC(=O)N1CCN(c2nc(-c3ccccc3Cl)c3cc(Br)ccc3n2)CC1 | 8.23% (inactive)
Cc1ccc(N(C(=O)c2csnn2)C(C(=O)NC2CCCCC2)c2ccccn2)c(C)c1 (stereo not given) | -6.22% (inactive)
COc1cc(CC(=O)O)ccc1OCc1ccccc1 | -4.67% (inactive)
COc1ccc(N(CC(=O)NC2CCCCC2)C(=O)CNC(=O)c2cccs2)cc1OC | -4.95% (inactive)
CCNC(=O)c1ccccc1NC(=O)c1cccc(S(=O)(=O)N2CCOCC2)c1 | 1.29% (inactive)
Cc1ccccc1C(=O)NC(C)C1CC2CCC1C2 (stereo not given) | 4.28% (inactive)
CC(NC(=O)c1ccccc1Cl)C1CC2CCC1C2 (stereo not given) | 4.24% (inactive)
COc1ccc(C(=O)NC(C)C2CC3CCC2C3)cc1 (stereo not given) | 0.61% (inactive)
COc1ccc(C(=O)NC(C)C2CC3CCC2C3)c(OC)c1 (stereo not given) | 7.27% (inactive)
Cn1cnnc1SCC(=O)NCCc1ccccc1 | 0.84% (inactive)
COC(=O)CCC(=O)Nc1cccc(Br)c1 | -7.91% (inactive)
CC(C)(C)NC(=O)CSc1ncnc2c1nnn2Cc1ccccc1Cl | 18% (inactive)
COCCCN1C(=O)c2ccc(C(=O)N3CCN(c4ccc(OC)cc4)CC3)cc2C1=O | 0.38% (inactive)

SMILES | inhibition
Cc1cc(C)c(-n2nnnc2SCC(=O)c2cc3ccccc3o2)c(C)c1 | -0.74% (inactive)
CCOC(=O)CNC(=O)CSc1nnc(NC(=O)c2ccc3c(c2)OCO3)s1 | -3.99% (inactive)
COC(=O)CSc1nnc(NC(=O)c2ccc3c(c2)OCO3)s1 | 56.1% (inactive)
COc1cccc(N2CCN(C(=O)c3cccn4c(=O)c5c(C)c(C)sc5nc34)CC2)c1 | -1.68% (inactive)
CCOc1ccc(CCNC(=O)COC(=O)c2cc(OC)c(OC)c(OC)c2)cc1OCC | -6.27% (inactive)
CCc1nnc(NC(=O)c2csc3c2CCC(C)C3)s1 (stereo not given) | 0.85% (inactive)
Cc1nnc(NC(=O)c2csc3c2CCC(C)C3)s1 (stereo not given) | 6.53% (inactive)
O=C(C1CCCN1S(=O)(=O)c1ccc(Cl)c(Cl)c1)N1CCOCC1 (stereo not given) | 1.37% (inactive)
OCC[C@H]1C[C@@H](O)[C@H](O)[C@]2(OCc3ccccc32)O1 | 4.05% (inactive)
CN(C)CCCNC(=S)N(CCN(C)C)Cc1cc2cc3c(cc2[nH]c1=O)OCCO3 | -2.66% (inactive)
CCOc1ccccc1N1CCN(CC(=O)Nc2cc(C)on2)CC1 | -0.33% (inactive)
O=C(Nc1ccccc1O)c1ccccc1O | -2.76% (inactive)
CC(=O)Nc1ccccc1O | -6.49% (inactive)
CCC(=O)c1ccc(OCC(O)CNC2CCCC2)cc1 (stereo not given) | -4.31% (inactive)
Clc1ccc(Cn2ncc3c(N4CCCC4)ncnc32)cc1 | 6.77% (inactive)
Cc1ccc(Cn2ncc3c(N4CCN(Cc5ccc(Cl)cc5)CC4)ncnc32)cc1 | 35% (inactive)
COc1ccc(NC(=O)c2c3c(nc4ccccc24)CCC3)cc1 | 2.33% (inactive)
CCCC(O)(CCC)C(=O)NN(C(=O)CCl)c1ccccc1 | 64.3% (inactive)
CCC(O)(CC)C(=O)NN(C(=O)CCl)c1ccccc1 | 64.9% (inactive)
CC(C)(C)NC(=O)C1Cc2ccccc2CN1S(=O)(=O)c1ccc(F)cc1 (stereo not given) | -4.99% (inactive)
CC(C)Oc1cccc(C(=O)C2CCCN(Cc3cnc(N4CCOCC4)s3)C2)c1 (stereo not given) | 0.96% (inactive)
CCOC(=O)N1CCN(S(=O)(=O)c2ccc(C(=O)N(CCN(CC)CC)c3nc4ccc(C)cc4s3)cc2)CC1 | -2.86% (inactive)
CCN(CC)CCN(C(=O)c1ccc(S(=O)(=O)N2CCCCC2)cc1)c1nc2cc3c(cc2s1)OCO3 | 1.42% (inactive)
